Hit rate of the full screen: of about 13,000 compounds, about 3,200 (25%) showed an effect of 50% or more. The list shows a part of the results.
Test system: P. falciparum stage V gametocytes
Design: BacTiter-Glo ATP luminescence viability of purified stage V gametocytes in 384-well plates, per cent inhibition versus DMSO
Details: 48 h, 5 µM; inhibitor

Structure (SMILES) | % Inhibition
COc1ccc2nccc([C@@H](O)CN3CCC(NC(=O)c4cccc(C(=O)c5ccccc5)c4)CC3)c2c1 [TCMDC-141283] | -43.58%
O=C(Nc1ccc(S(=O)(=O)N2CCCCC2)cc1)c1cc(-c2cc(Cl)ccc2O)n[nH]1 [TCMDC-124905] | -12.68%
Cc1ccc(C(C)C)c(Oc2cnc(NC(CO)c3ccccc3)nc2N)c1 (stereo not drawn) [TCMDC-135558] | 13.9%
COc1ccc2nccc(NC(=O)C3(O)CCC(NCc4ccc5c(c4)NCCS5)CC3)c2n1 (stereo not drawn) [TCMDC-141406] | 32.7%
O=C(Cn1c(SCc2cccc(F)c2F)cc(=O)c2ccccc21)N(CCN1CCCCC1)Cc1ccc(-c2ccc(C(F)(F)F)cc2)cc1 [TCMDC-141466] | 112.5%
O=S(=O)(NC1CCCCN(Cc2ccccc2O)C1)c1ccc(C(F)(F)F)cc1 (stereo not drawn) [TCMDC-141803] | -6.826%
COc1ccc(NC(=O)[C@H](CC(C)C)Nc2cc(C)nc(NCCc3ccc(F)cc3)n2)cc1 [TCMDC-134793] | 11.38%
CC(=NN=C(N)N)c1ccc2c(c1)Cc1ccccc1-2 [TCMDC-137666] | 27.22%
COc1ccc(-c2cnc3ccc(N4CCCC4)nn23)cc1OC.O=CO [TCMDC-134177] | 42.14%
Cc1cc(C)c2c(c1)C(=NO)CCN2 [TCMDC-140382] | -79.12%
OCCN1CCN(c2ccc(Nc3ccnc4cc5ccccc5cc34)cc2)CC1 [TCMDC-123915] | 73.35%
CN(C)c1cccc(-c2cnc3ccc(NCc4cccc(Cl)c4)nn23)c1 [TCMDC-136673] | 81.33%
Cc1cc(NCCC(=O)NCCOc2ccccc2)nc(NCc2ccccc2C)n1 [TCMDC-134900] | 9.691%
COc1cc(C)ccc1N1CCN(CCCCNC(=O)c2ccc(NC(=O)c3ccc(Cl)cc3)cc2)CC1 [TCMDC-138374] | -7.22%
Clc1ccc2c(NCCc3ccccc3)ccnc2c1 [TCMDC-138551] | -1.928%
CC(=O)c1ccc(-c2ccc(C(=O)NCCCCN3CCC(c4ccc5c(c4O)CCCC5)CC3)cc2)cc1 [TCMDC-138653] | 60.63%
COc1cc(Br)c(S(=O)(=O)n2cc(CN3CCC(N)CC3)c3cc(Cl)ccc32)cc1OC [TCMDC-136384] | 95.22%
Nc1cccc(CNCc2ccc(-c3cccc(-c4nc5ccc(C(F)(F)F)cc5[nH]4)c3)cc2)c1 [TCMDC-132929] | -69.76%
Cc1cc(-c2cc(Cl)ccc2Cl)no1 [TCMDC-131691] | -15.9%
CCC[C@@H]([C@@H](CC1CCCCC1)C(=O)N[C@H](C(=O)Nc1nccs1)[C@H](C)O)N(O)C=O [TCMDC-138142] | -26.13%
CC(C)NC(=O)c1cccc(-c2ccc(OCCN3CCCC3c3cc4ccccc4[nH]3)cc2)c1 (stereo not drawn) [TCMDC-134385] | -6.463%
Cc1ccc(C)c(CN2CCC(CNC(=O)c3cc4ccc5cccnc5c4[nH]3)CC2)c1 [TCMDC-125280] | 17.56%
O=C(/C=C/c1ccc(Cl)c(Cl)c1)NCCCCCN1CCC(CCCNC(=O)Nc2ccc(C(F)(F)F)cc2)CC1 [TCMDC-139514] | 102.3%

Structure (SMILES) | % Inhibition
CCCCCC(C)C(C)c1cc(O)c2c(c1)OC(C)(C)C=C2c1cc[n+]([O-])cc1 (stereo not drawn) [TCMDC-131349] | -5.463%
Nc1nccc2ccc(-c3ccc(Oc4ccccc4)cc3)cc12 [TCMDC-133432] | 19.11%
O=C(/C=C/c1ccc(Cl)c(Cl)c1)NCCCCCN1CCCC(CNS(=O)(=O)c2ccc(F)cc2)C1 (stereo not drawn) [TCMDC-139596] | 59.41%
CCc1nc(N)nc(N)c1-c1ccc2c(c1)CCCC2 [TCMDC-137366] | 1.403%
O=C(Nc1ccc(OC2CCN(Cc3ccsc3)C2)c(Cl)c1)c1ccco1 (stereo not drawn) [TCMDC-133950] | 41.88%
CCN=C1NC2=C(CC(C(C)(C)C)CC2)C2(CCC(C(C)(C)C)CC2)S1 (stereo not drawn) [TCMDC-131288] | 95.02%
CC[C@H]1CN2CC[C@@H]1C[C@H]2[C@H](O)c1cc(-c2cc(Cl)cc(Cl)c2)nc2ccc(OC)cc12 [TCMDC-141351] | 45.7%
Cc1[nH]c(C)c(-c2ccc(Nc3ccc(C(F)(F)F)cn3)cc2)c(=O)c1Br [TCMDC-135546] | 74.1%
COc1ccc(NC(=O)c2ccc(-c3nc(-c4cccc(C(F)(F)F)c4)cs3)cc2)cc1N1CCN(C)CC1 [TCMDC-138686] | 5.66%
COc1ccc(CNC(=O)c2cnc3c(O)cccc3c2Nc2cccc(NC(=O)c3ccc(-c4ccccc4)cc3)c2)cc1.O=C(O)C(F)(F)F [TCMDC-139611] | 77.42%
Cc1ccc(NC(=O)c2ccc(N3CCN(c4ccncc4)CC3)cc2)cc1F [TCMDC-135126] | 6.025%
O=C(NC1CCN(CCc2c[nH]c3ccc(F)cc23)CC1)c1ncc(-c2ccccc2)[nH]1 [TCMDC-131972] | 5.191%
CN1CCCC(CN2CCN(Cc3cccc(-c4ccc(-c5nc6ccc(C(F)(F)F)cc6[nH]5)cc4)c3)CC2)C1 (stereo not drawn) [TCMDC-133882] | 68.4%
COc1ccc2nccc(N3CCCN(CCNCc4ccc5c(n4)NC(=O)CS5)CC3)c2n1 [TCMDC-134640] | 33.98%
Cn1ccnc1-c1nc2ccccn2c1NCC(=O)Nc1ccccc1N1CCCCC1 [TCMDC-133801] | -70.89%
CCC(Cc1cnc2nc(N)nc(N)c2n1)c1ccc(C(=O)N[C@@H](CCC(=O)O)C(=O)O)cc1 (stereo partly drawn) [TCMDC-137768] | -32.96%
O=C(Nc1ccc(Oc2ccccc2)cc1)NC1CCC(CN2CCC(c3c[nH]c4ccccc34)CC2)CC1 (stereo not drawn) [TCMDC-140186] | 102.3%
CCC(C)C#Cc1c(C)nc(N)nc1N (stereo not drawn) [TCMDC-137729] | -55.19%
NCCCN(Cc1ccc(Cl)c(Cl)c1)C(=O)Nc1ccc(Cl)c(Cl)c1 [TCMDC-139415] | 96.81%
O=C(NCc1cccc(C(F)(F)F)c1)C(c1cc2ccccc2o1)N1CCN(C(c2ccccc2)c2ccccc2)CC1 (stereo not drawn) [TCMDC-141008] | 8.041%
CCCCCc1cc(O)c2c(c1)OC(C)(C)C=C2C1=CCN(Cc2ccsc2)CC1 [TCMDC-131400] | -46.98%
O=C(N[C@@H](Cc1ccccc1)C(=O)NC1CCCCC1)c1ccc(O)c(-c2cccc(C(F)(F)F)c2)c1 [TCMDC-140809] | 50.49%
C=CCOc1ccccc1CNCC(O)c1cccc(C(F)(F)F)c1 (stereo not drawn) [TCMDC-140394] | 31.37%

Structure (SMILES) | % Inhibition
COc1ccc2nccc([C@@H](O)CN3CCC(NCCOc4cc(F)cc(F)c4)CC3)c2c1 [TCMDC-140510] | 10.94%
O=C(/C=C/c1cccc(C(F)(F)F)c1)NCCCCCN1CCC(c2c[nH]c3ccccc23)CC1 [TCMDC-139212] | -27.28%
Cc1noc(C)c1C(=O)N1CCCC(c2[nH]c3c(C)cccc3c2-c2ccncc2)C1 (stereo not drawn) [TCMDC-125361] | 56.42%
CCCCC(=O)Nc1cc(=O)[nH]c2nc(-c3ccc(Cl)cc3)nn12 [TCMDC-125002] | 1.203%
Cc1nc(-c2nc(N3CCC(C(N)=O)CC3)ncc2-c2ccsc2)sc1C [TCMDC-125362] | 25.42%
COc1cc(OC)c2c(C)cc(NCCCN3CCOCC3)nc2c1 [TCMDC-125775] | -9.297%
Oc1cccc(-c2nc(-c3cccc(I)c3)c(-c3ccc(-c4nc(-c5cccc(O)c5)[nH]c4-c4cccc(I)c4)cc3)[nH]2)c1 [TCMDC-125665] | 42.71%
Cc1ccc2[nH]c(C)c(Br)c(=O)c2c1 [TCMDC-124347] | 65.99%
COc1ccc(-n2cc(C(=O)c3cc(Br)ccc3O)cc(C#N)c2=O)cc1Cl [TCMDC-124524] | 13.45%
CC(C)NCc1ccc(-c2cccc(-c3nc4ccc(C(F)(F)F)cc4[nH]3)c2)cc1 [TCMDC-132739] | 37.23%
CCCc1cc(NCc2ccncc2)nc(Nc2ccc(F)cc2)n1 [TCMDC-134012] | 34.89%
COc1ccc(CNCc2cccc(-c3ccc(-c4nc5cccc(C)c5[nH]4)s3)c2)cc1.O=C(O)C(F)(F)F [TCMDC-132722] | 2.559%
OCCN1CCN(C(=S)Nc2ccccc2)CC1 [TCMDC-123846] | -8.492%
CCc1cc2c3c(N)nc(N)nc3ccc2n1C(C)CC (stereo not drawn) [TCMDC-137308] | 10.89%
COc1cc(NC(=O)N2CCc3ccc(OCCN4CCCCC4)cc32)cc(C(F)(F)F)c1 [TCMDC-140249] | 14.65%
C(=NNc1ccnc2ccccc12)c1ccncc1 [TCMDC-142016] | -6.172%
Cc1nc(N)nc(N)c1OCc1cccc2ccccc12 [TCMDC-131357] | -0.5645%
Cc1nc(C(C)Nc2nncc(-c3ccc(Cl)cc3)n2)cs1 (stereo not drawn) [TCMDC-124636] | -29.02%
C/C=C/COc1ccc2ccccc2c1CNCCCCCCCCNCc1c(OC/C=C/C)ccc2ccccc12 [TCMDC-137844] | 118.6%
O=C(C=Cc1ccc(Cl)c(Cl)c1)NCCCCCN1CCC(CCCNS(=O)(=O)c2ccc(Br)cc2)CC1 [TCMDC-139590] | 106.1%
COc1ccc(-c2nonc2NC(=O)c2ccc(OC(C)C)cc2)cc1OC [TCMDC-125130] | 61.65%
CCCOc1cc(OCCC)cc(-c2cc(=O)c3ccccc3[nH]2)c1 [TCMDC-138943] | 63.29%
CC[C@H](C)CNC(=O)c1cccc(-c2cccc(CNCC3CNCCCO3)c2)n1 (stereo partly drawn) [TCMDC-134217] | 48.98%
